Test [1] in a line: sensitizers of A549 cells to miR-34 induction, primary screen, imaging, A549 dox-inducible miR-34, nuclei and caspase counts (AID 1347080). Note: test concentration not given here. To be noted: A549 miR-34 inducible, Hoechst nuclei count, 48 h.
Test [2] can be described thus: survival rescue of mitochondrial mutant cells in low glucose, primary screen, MELAS cybrids, Rieske KO mouse fibroblasts, CellTiter-Glo (AID 1508586;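 active = mean z-score across replicates of 1.96 or higher in either the MELAS or the Rieske mutant cell line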;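 note: test concentration not given here; z relative to plate mean and SD of compound and empty wells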). In general terms: Cellular ATP, detected with luciferase, serves as a proxy for viable cell number.
Test [3] can be described thus: viability rescue of complex I mutant cybrids, primary screen, cell-based, galactose medium, ATP luminescence (AID 1645843;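 active = z-score of at least 1.8 in each of two replicates, scored against plate mean and spread of sample wells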;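 note: positive z means more ATP and so rescue of galactose-driven cybrid death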). The following applies: complex I mutant cybrid cells, 72 h, stronger effect = higher value.
[4] abbreviates: stronger effect = lower value, cell number ratio, induced over uninduced.
The mark [5] stands for this setting: measured here: relative caspase fold change +Dox/-Dox.
Where [6] appears, read: measured here: total cells with miR-34 induction, stronger effect = lower value.
[7] abbreviates: measured here: total cells without miR-34 induction.
The mark [8] stands for this setting: MELAS cybrid survival, CellTiter-Glo 48 h, stronger effect = higher value.
The mark [9] stands for this setting: Rieske KO mouse fibroblast survival, CellTiter-Glo 72 h.

“And” between values parts separate entries of the source, which are not always exact repeats. Equal entries are not always repeated. The source made the active and inactive calls.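 Rule for the calls, unless noted: active = compounds whose cell count with miR-34 switched on is under 0.7 times the count with it off; inactive = the rest.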

As to `COc1ccc2c(C(=O)N(C)Cc3nonc3C)cc(-c3cnn(C)c3)nc2c1`, the fold change in test [1] (setting [4]) is 0.963 (inactive); in test [1] (setting [5]), 1.42. The figures for the cell count in test [1] (setting [6]) and in test [1] (setting [7]) were 8090 and 8400, respectively. Moreover, the z-score in test [2] (setting [8]) was -0.189 (inactive); in test [2] (setting [9]), -0.423; in test [3], -0.54 (inactive).
In the case of `Nc1ccn(C2OC(CO)C(O)C2O)c(=O)n1` (configuration not stated), the fold change is 1.14 (inactive) and 0.906 (inactive) in test [1] (setting [4]); 0.982 and 0.86 in test [1] (setting [5]). Also, the cell count in test [1] (setting [6]) is 2260 and 7940; in test [1] (setting [7]) it was 1990 and 8760. Moreover, the z-score in test [2] (setting [8]) is -0.137 (inactive); in test [2] (setting [9]), -0.441; in test [3], -1.19 (inactive).
As for `O=C1CN(C(=O)c2ccncc2)CCN1Cc1ccc2c(c1)OCO2`, the fold change in test [1] (setting [4]) is 0.914 (inactive); in test [1] (setting [5]) it was 1.59. Also, the cell count stood at 9040 in test [1] (setting [6]) and 9890 in test [1] (setting [7]). Besides, the z-score in test [2] (setting [8]) was -0.12 (inactive); in test [2] (setting [9]), -0.568; in test [3], -0.52 (inactive).
With `CN=C(NC)NCc1ccccc1`, the fold change was 0.917 (inactive) in test [1] (setting [4]) and 0.571 in test [1] (setting [5]). The results for the cell count in test [1] (setting [6]) and in test [1] (setting [7]) were 9010 and 9830, respectively. Also, the z-score in test [2] (setting [8]) was 0.186 (inactive); in test [2] (setting [9]) it was -0.223; in test [3] it was 0.38 (inactive).
In the case of `NC(=O)NC(Cc1ccccc1)C(=O)O` (configuration not stated), the fold change in test [1] (setting [4]) was 0.889 (inactive); in test [1] (setting [5]), 0.725. For the same molecule, the cell count in test [1] (setting [6]) came out at 8700; in test [1] (setting [7]), 9790. In addition, the figures for the z-score in test [2] (setting [8]), in test [2] (setting [9]) and in test [3] were -0.32 (inactive), -0.255 and 0.66 (inactive), respectively.
Turning to `CC(C)C1=NOC(c2nc(-c3cccc4ccccc34)no2)C1` (configuration not stated), the fold change in test [1] (setting [4]) was 0.862 (inactive); in test [1] (setting [5]), 1.54. In addition, the cell count in test [1] (setting [6]) was determined as 7930; in test [1] (setting [7]), 9200. Also, the z-score was 0.244 (inactive) in test [2] (setting [8]), 0.252 in test [2] (setting [9]) and 2 (inactive) in test [3].
With `CCc1ccc(-c2nn(CC(=O)Nc3cnn(C)n3)c3ccccc23)cc1`, the fold change in test [1] (setting [4]) is 0.895 (inactive); in test [1] (setting [5]) it was 1.48. In addition, the figures for the cell count in test [1] (setting [6]) and in test [1] (setting [7]) were 6460 and 7220, respectively. For the same molecule, the results for the z-score in test [2] (setting [8]), in test [2] (setting [9]) and in test [3] were -0.0449 (inactive), -0.314 and 1.09 (inactive), respectively.
For the molecule `CCn1nccc1NC(=O)Cn1cc(-c2ccc(C(=O)N3CCCC3)cn2)cn1`, the fold change in test [1] (setting [4]) is 0.832 (inactive); in test [1] (setting [5]), 1.64. Moreover, the cell count was 7850 in test [1] (setting [6]) and 9430 in test [1] (setting [7]). For the same molecule, the z-score was 0.812 (inactive) in test [2] (setting [8]), -0.539 in test [2] (setting [9]) and -0.57 (inactive) in test [3].
Take `CCCn1cc(-c2ccnc(NC3CCN(Cc4cccnc4)CC3)n2)c(C)n1`: the fold change in test [1] (setting [4]) is 0.82 (inactive); in test [1] (setting [5]) it was 2. Further, the cell count in test [1] (setting [6]) was found to be 3430; in test [1] (setting [7]), 4180. The z-score in test [2] (setting [8]) was -0.647 (inactive); in test [2] (setting [9]) it was 0.672; in test [3], -0.55 (inactive).
In the case of `NS(=O)(=O)c1ccc(C(=O)NCCn2cccn2)cc1`, the results for the fold change in test [1] (setting [4]) and in test [1] (setting [5]) were 0.945 (inactive) and 1.97, respectively. In addition, the cell count in test [1] (setting [6]) worked out at 9500; in test [1] (setting [7]), 10100. Moreover, the figures for the z-score in test [2] (setting [8]), in test [2] (setting [9]) and in test [3] were -0.281 (inactive), -0.563 and -0.555 (inactive), respectively.
With `COc1ccc(CC(C)NCC(O)c2ccc(O)c(NC=O)c2)cc1` (configuration not stated), the fold change is 0.94 (inactive) and 0.989 (inactive) in test [1] (setting [4]); 1.58 and 0.394 in test [1] (setting [5]). Besides, the cell count in test [1] (setting [6]) is 10500 and 8090; in test [1] (setting [7]) it was 11200 and 8180. Also, the results for the z-score in test [2] (setting [8]), in test [2] (setting [9]) and in test [3] were 0.143 (inactive), -0.0828 and -0.17 (inactive), respectively.
With `Cc1nsc(NC(=O)N(C)Cc2cn[nH]c2-c2ccc(F)cc2)n1`, the fold change in test [1] (setting [4]) is 0.916 (inactive); in test [1] (setting [5]), 0.879. Further, the cell count worked out at 9230 in test [1] (setting [6]) and 10100 in test [1] (setting [7]). In addition, the z-score in test [2] (setting [8]) is 0.225 (inactive); in test [2] (setting [9]), -0.278; in test [3], -0.49 (inactive).
Consider `COc1cccc2c(=O)n(Cc3ccc4ncccc4c3)cnc12`, for which the figures for the fold change in test [1] (setting [4]) and in test [1] (setting [5]) were 0.883 (inactive) and 1.22, respectively. Further, the values for the cell count in test [1] (setting [6]) and in test [1] (setting [7]) were 8080 and 9140, respectively. Moreover, the values for the z-score in test [2] (setting [8]), in test [2] (setting [9]) and in test [3] were -0.263 (inactive), -0.193 and -0.28 (inactive), respectively.
In the case of `Cn1c(=O)c(O)c(O)c2ccccc21`, the fold change is 0.815 (inactive) in test [1] (setting [4]) and 0.99 in test [1] (setting [5]). In addition, the cell count in test [1] (setting [6]) was 4980; in test [1] (setting [7]), 6110. The z-score was -0.227 (inactive) in test [2] (setting [8]), -0.541 in test [2] (setting [9]) and -2.27 (inactive) in test [3].
`O=C(Nc1c[nH]c2ccccc12)c1cccnc1`: the fold change in test [1] (setting [4]) was 0.884 (inactive); in test [1] (setting [5]), 1.08. Also, the results for the cell count in test [1] (setting [6]) and in test [1] (setting [7]) were 8140 and 9200, respectively. For the same molecule, the z-score in test [2] (setting [8]) is -0.289 (inactive); in test [2] (setting [9]), -0.312; in test [3], 1.14 (inactive).
Take `COc1cc(N2CCN(Cc3ccccc3F)C(=O)C2)ncn1`: the fold change was 0.848 (inactive) in test [1] (setting [4]) and 1.97 in test [1] (setting [5]). Moreover, the cell count in test [1] (setting [6]) stood at 6780; in test [1] (setting [7]), 7990. Further, the z-score in test [2] (setting [8]) is -0.24 (inactive); in test [2] (setting [9]), -0.349; in test [3] it was -0.475 (inactive).
As for `CN1CC2c3ccccc3Oc3ccc(Cl)cc3C2C1` (configuration not stated), the fold change is 0.788 (inactive) in test [1] (setting [4]) and 0.355 in test [1] (setting [5]). Moreover, the cell count in test [1] (setting [6]) was found to be 4990; in test [1] (setting [7]), 6330. The z-score is 0.214 (inactive) in test [2] (setting [8]), 0.0022 in test [2] (setting [9]) and -2.21 (inactive) in test [3].
As for `O=C(O)Cc1c[nH]c2ccccc12`, the fold change was 0.913 (inactive) in test [1] (setting [4]) and 0.9 in test [1] (setting [5]). Also, the cell count in test [1] (setting [6]) came out at 8300; in test [1] (setting [7]), 9090. For the same molecule, the z-score was -0.643 (inactive) in test [2] (setting [8]), -0.265 in test [2] (setting [9]) and 0.49 (inactive) in test [3].
Consider `Cc1cc(C)nc(-c2cnn(CC(=O)Nc3cnn(C)n3)c2)n1`, for which the values for the fold change in test [1] (setting [4]) and in test [1] (setting [5]) were 0.881 (inactive) and 1.67, respectively. In addition, the values for the cell count in test [1] (setting [6]) and in test [1] (setting [7]) were 8470 and 9620, respectively. For the same molecule, the z-score is 0.0131 (inactive) in test [2] (setting [8]), -0.562 in test [2] (setting [9]) and -0.525 (inactive) in test [3].
As for `COc1ccc2c(c1)CCN(C(=O)Nc1n[nH]c(-c3ccco3)n1)C2`, the results for the fold change in test [1] (setting [4]) and in test [1] (setting [5]) were 0.87 (inactive) and 1.45, respectively. Further, the cell count in test [1] (setting [6]) amounted to 7950; in test [1] (setting [7]), 9130. The figures for the z-score in test [2] (setting [8]), in test [2] (setting [9]) and in test [3] were 0.18, 3.56 and 0.245 (inactive), respectively.
For the molecule `Cc1cc(C)nc(-c2cnn(CC(=O)Nc3cc(C)nn3-c3ccccn3)c2)n1`, the fold change in test [1] (setting [4]) was 0.882 (inactive); in test [1] (setting [5]), 1.32. Also, the cell count worked out at 5870 in test [1] (setting [6]) and 6650 in test [1] (setting [7]). Moreover, the z-score in test [2] (setting [8]) is -0.672 (inactive); in test [2] (setting [9]), -0.181; in test [3], -0.415 (inactive).

The values above are taken from PubChem BioAssay.
